Results on 40 compounds are retold here after PubChem BioAssay (NCI).

SMILES strings stand for the structures. This is part of a sample that, as a whole, favours compounds with a hit. Of some 83,000 tested, about 20% had one in any assay.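 Note: values are percent growth. 100 is the growth of untreated cells, values between 100 and 0 indicate rising inhibition; between -100 and 0 indicates cell death.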 A number with no mark means an inactive call. Active and inactive are the calls of the source. How the source made its calls: active means growth percent below 10; inactive means the rest.

The assay deals with HL-60(TB) leukemia. Description: NCI-60 one-dose screen, 48 h (100 = growth as untreated, 0 = no growth, -100 = all killed). The note with it: 10 µM unless noted.
With `CNC(=O)c1cccnc1`, the growth was 99.5%. For `COc1ccc(Cn2c(C(N)=O)cc3c2-c2nc(N)ncc2CCC3)cc1`, the growth was 121%. With `CC[C@]12C=CCN3CC[C@@]4(c5ccc(OC)cc5N(C)[C@H]4[C@@](O)(C(=O)OC)[C@@H]1OC(=O)CCC(=O)O[C@H]1CC[C@H]4[C@@H]5CCC6=CC(=O)CC[C@@H]6[C@H]5CC[C@]14C)[C@@H]32`, the growth was -37.9% [100 µM] (active). As for `NC(N)=N/N=C/CO`, the growth was 102%. As for `COc1ccc(-c2nn(-c3cccc(Cl)c3)cc2C2CC(c3ccccc3)=NN2C(C)=O)cc1` (stereo not given), the growth is 101%. Consider `CCC/C(=N\NC(N)=O)C(OC)OC`, for which the growth was 86.5%.

`COc1ccc(C(=O)c2cc3c(N)c(C(=O)Nc4cccc5ccccc45)sc3nc2C)cc1`: the growth is -49% (active). As to `CS(=O)(=O)Nc1cccc(-c2cc(-c3ccccc3Cl)c(C#N)c(N)n2)c1`, the growth was 8.6% (active).

Regarding `CC1CCCCC[N+]12CCCC2` (stereo not given), the growth is 102%. Take `O=CN1N=C(c2ccc(F)cc2)CC1c1cccc(Nc2ccnc3cc(C(F)(F)F)ccc23)c1` (stereo not given): the growth was 8.69% (active).

For the compound `NC(=O)c1ccc(C2C3=C(CCCC3=O)OC3=C2C(=O)c2ccccc2C3=O)cc1` (stereo not given), the growth was -30.4% (active).

`CC1=NOCC(=O)N1`: the growth is 104%. In the case of `O=C(c1ccc(F)c(Cl)c1)N1c2ccccc2Sc2ccccc21`, the growth was 30.8%.

As to `c1ccc2c(c1)Cc1ccccc1N2CCN1CCCCC1`, the growth is 85.1%.

Consider `CCCCCCCC/C=C\CCCCCCCCOc1cccc(CC(=O)NCC[N+](C)(C)C)c1`, for which the growth is 61.1%. `CCOC(=O)Nc1ccc2nc(-c3cscn3)[nH]c2c1`: the growth was 18.7%. As to `CN(C1c2ccccc2Oc2ccccc21)S(=O)(=O)c1cc(Cl)ccc1Cl`, the growth is 15.7%.

In the case of `CCC(CC)NCCCCCNc1cc(OC)cc2cccnc12`, the growth was 110%. Consider `COc1ccc2nc3cc(Cl)ccc3c(N3CCN(c4nccc(Nc5ccccc5)n4)CC3)c2c1`, for which the growth was 73.8%. For `CC(=O)ON=C1C=CC(=C(C#N)c2ccccc2)C=C1`, the growth was -10.5% (active). As for `COc1ccc(-c2c(C)nn3c(NCCN4CCOCC4)cc(C)nc23)cc1OC`, the growth was 107%. As to `Cc1c(C(=O)Nc2nc(-c3ccccc3)cs2)nnn1-c1cccc2ccccc12`, the growth was 54.4% [50 µM]. In the case of `CCOC(=O)c1c(NC(=O)c2ccccc2)sc2c3c(ccc12)OCN(C)C3`, the growth was -62.5% (active). Turning to `CCOC(=O)c1cc(/C=C/c2cccc(Cl)c2)on1`, the growth was 74.9%.

Turning to `O=C(O)CCNS(=O)(=O)c1ccc(-c2ccccc2)cc1`, the growth is 188%. With `C=C1C(=O)O[C@H]2[C@H]1CC/C(Cn1cc(Cn3ccc4ccccc43)nn1)=C\CC[C@@]1(C)O[C@@H]21`, the growth was -48.5% (active).

On to `[Cu+].[NH-][C@H]1C[N-]C(=O)[C@H]([C@H]2CCN=C(N)N2)[N-]C(=O)/C(=C\NC(N)=O)[N-]C(=O)[C@H](CNC(=O)C[C@@H](N)CCCN)[N-]C(=O)[C@H](CO)[N-]C1=O`, for which the growth is 104%. To `CNC(=O)c1[nH]cc(-c2ccccc2)c1-c1cc(OC)c2c(c1OC)OCO2` belongs 93.3%. Regarding `COc1ccc(/C=C(\C#N)c2cc3ccccc3n2C(C)=O)cc1`, the growth is 83.2%. `CCO/C=N/C1=C(C#N)C(c2ccc(Cl)cc2)c2c(c3ccccc3n(C)c2=O)O1` (stereo not given): the growth is 53.4%. To `C/C=C(\C)C(C(=O)NC1CCCCC1)N(C(=O)C1CCc2cc(F)ccc2O1)c1ccc([N+](=O)[O-])cc1` (stereo not given) belongs 82.4%. As for `CCOC(=O)/C(=C\c1ccc(-c2ccccc2)cc1)C(C)=O`, the growth was 93.7%.

Regarding `Cc1cc(NS(=O)(=O)c2ccccc2)c(OS(=O)(=O)c2ccccc2)cc1C`, the growth was 105%. Consider `Cc1nc2c(c(N3CCCc4ccccc43)n1)CCC2`, for which the growth was -42.3% (active). For the compound `COP(=O)(OC)C(c1ccccc1)(c1ccccc1)c1ccccc1`, the growth is 45.3%. For `COc1cc(NC(=O)c2cccc(-c3cc(=O)c4c(OC)c(OC)c(OC)cc4o3)c2)cc(OC)c1OC`, the growth was 36%.

With `CCCCNCCCN(CCCC)CCCNCCCC`, the growth is 98.5%. For the compound `O=C1NC(=S)NC(=O)C1=Cc1cn(Cc2cn(Cc3cccc4ccccc34)nn2)c2ccccc12`, the growth was 106%. As to `Cc1ccc(S(=O)(=O)NC(CCC(=O)Nc2ccccc2)C(=O)Nc2ccccc2)cc1` (stereo not given), the growth was -2.4% (active). `CN1CCN(CCCOc2ccc3ncnc(Nc4ccc(OCc5cccc(F)c5)c(Cl)c4)c3c2)CC1`: the growth was -42.3% (active).
